This is an account of results in ChEMBL document CHEMBL4513141, “CO-ADD screening of NIH (USA) - Clinical Collection” (2021).

Structures are written as SMILES. Results with a measured potency or affinity are listed apart.

For experiment [1], the system named is Klebsiella pneumoniae. Particulars: Concentration 20 uM; ASSAY_TEST Inhibition of Bacterial Growth; detection method Absorption (OD600); MEDIA CAMHB; plate type 384well; NBS; CORNING #3640; time 18 hr.
Experiment [2] deals with Candida albicans. Particulars: 20 µM.
In experiment [3] the test system is Cryptococcus neoformans. The conditions noted are these: Concentration 20 uM; ASSAY_TEST Inhibition of Fungal Growth; detection method Resazurin; Absorption (OD600-OD570); plate type 384well; NBS; CORNING #3640. A general note: Alamar Blue is a resazurin reagent that responds to reducing activity.

With `CC1(C)S[C@@H]2[C@H](NC(=O)[C@H](N)c3ccc(O)cc3)C(=O)N2[C@H]1C(=O)O` [AMOXICILLIN], the values for the Inhibition in experiment [1], in experiment [2] and in experiment [3] were 10.29%, 9.25% and -2.09%, respectively.
`COC(=O)C1=C(C)NC(C)=C(C(=O)OCC(C)C)C1c1ccccc1[N+](=O)[O-]` (stereo not given) [NISOLDIPINE]: the Inhibition worked out at 25.81% in experiment [1], 6.12% in experiment [2] and 42.23% in experiment [3].
Consider `Oc1ccc(/C=C/c2cc(O)cc(O)c2)cc1` [RESVERATROL], for which the Inhibition in experiment [1] is 12.99%; in experiment [2] it was 2.92%; in experiment [3] it was -4.32%.
The corresponding values for `CC1=Nc2ccc(Cl)cc2S(=O)(=O)N1` [DIAZOXIDE] are 19.87%, 4.07% and -6.19%.
For `CC(C)(C)NCC(O)COc1cccc2c1CC(O)C(O)C2` (stereo not given) [NADOLOL], in that order: 10.61%, 1.18% and -8.66%.
For the compound `O=C(CCNNC(=O)c1ccncc1)NCc1ccccc1` [NIALAMIDE], the Inhibition in experiment [1] was 13.86%; in experiment [2], 4.06%; in experiment [3], -3.3%.
For `CN(C)CC[C@@H](c1ccc(Cl)cc1)c1ccccn1.O=C(O)/C=C\C(=O)O` [DEXCHLORPHENIRAMINE MALEATE], in that order: 21.61%, 2.45% and -7.42%.
Take `COCCCC/C(=N\OCCN)c1ccc(C(F)(F)F)cc1.O=C(O)/C=C\C(=O)O` [FLUVOXAMINE MALEATE]: the Inhibition in experiment [1] is 6.46%; in experiment [2], 2.11%; in experiment [3] it was -8.17%.
For `CC(C)NCC(O)c1ccc(NS(C)(=O)=O)cc1.Cl` (stereo not given) [SOTALOL HYDROCHLORIDE], in that order: -0.96%, 5.09% and 3.23%.
Consider `Nc1nc(Cl)nc2c1ncn2[C@@H]1O[C@H](CO)[C@@H](O)[C@H]1O`, for which the Inhibition in experiment [1] turned out to be 2.26%; in experiment [2], 4.78%; in experiment [3] it was 0.98%.

By Inhibition is commonly meant the relative decrease from the control value, in per cent.
